SMILES strings stand for the structures. Results filed as inconclusive are left out. A call without a number means that no potency is given here. Calls of active or inactive are those of the source. The call rests on the fitted dose curve; in most records, active means well fitted inhibition curve with a large enough effect; inconclusive means small, poorly fitted or top-dose-only effect; inactive means flat fitted curve, though single readings scatter.
Potency means the concentration at half of the fitted maximal effect.

The test relates to MCC-13. Kind of test: qHTS assay to identify novel small-molecules to repurpose for Merkel cell carcinoma treatment (AID 1296009). Further: nearly all actives have a fitted effect of over 60% in size. As to conditions: MCC and control cell lines, CellTiter-Glo viability, 72 h; series mostly up to 46 µM. Summed up:
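After compound transfer in DMSO, plates were kept 72 hr at 37 degree celsius. Luminescent ATP signal from CellTiter-Glo served as viability measure, normalized against DMSO and no-cell controls.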
(In general: In qHTS, concentration-response curves come from the screen itself.)
Take `CC(CN1c2ccccc2Sc2ccccc21)N(C)C` (stereo not given): the Potency entry is “inactive”.

`O=C1NC(=O)[C@@]2(CCOc3ccc(F)cc32)N1`: the Potency entry was “inactive”.

With `CNCCCC1c2ccccc2C=Cc2ccccc21`, the Potency entry was “inactive”.

On to `CSc1ccc2c(c1)N(CCC1CCCCN1C)c1ccccc1S2` (stereo not given), for which the Potency was 26.6 µM (active).

With `CN(C)CCC=C1c2ccccc2CCc2ccccc21`, the Potency result was “inactive”.

These data come from PubChem BioAssay (NCATS).
